Experimental findings from PubChem BioAssay are described below.

Active and inactive are the calls of the source.

Test [1] is described as follows: compounds binding Alexa647 anti-His antibody – biochemical, small-molecule microarray, 635 nm fluorescence, artefact control for SMM control protein annotation, primary screen (AID 1128).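 Further: score merges feature fluorescence with signal-to-noise for each printed compound spot.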 The note with it: higher = more signal.
Test [2] has as its system Human papillomavirus type 1a E7 protein (residues 1-88). Kind of test: HPV1a E7 small-molecule binders, primary screen, biochemical, small-molecule microarray, residues 1-88, 635 nm (AID 1129). The note with it: small-molecule microarray binding, fluorescence 635 nm; higher = more signal.
For test [3], the target named is Focal adhesion kinase 1 (Homo sapiens) (UniProt Q05397). Kind of test: PTK2 protein binding on printed compound slides – biochemical, small-molecule microarray, 635/667 nm fluorescence, BSA, DTT, primary screen (AID 1130).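 Further: composite of spot emission at 667 nm and signal to noise over triplicate slides.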 The note with it: 635 nm fluorescence, higher = more signal.
The test system of test [4] is Fibrinogen (Alexa647-labelled). Kind of test: Alexa647-fibrinogen binding to printed small molecules – biochemical, small-molecule microarray, 635/667 nm fluorescence, artefact control for SMM control-protein annotation, profiling panel (AID 1131).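 Further: z-score merges 667 nm fluorescence with per-spot signal-to-noise over triplicate slides.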 The note with it: fibrinogen-A647 binding fluorescence, higher = more signal.
For test [5], the target named is Follistatin (Homo sapiens) (UniProt P19883). The experiment in a line: FST protein binding to printed compounds – biochemical, small-molecule microarray, 635/667 nm fluorescence, primary screen (AID 1132). The note with it: 635 nm fluorescence, higher = more signal.
The target of test [6] is Fibroblast growth factor 2 (Homo sapiens) (UniProt P09038). Kind of test: basic fibroblast growth factor binding to printed compounds – biochemical, small-molecule microarray, 635/667 nm fluorescence, primary screen (AID 1133). The note with it: FGF2, fluorescence 635/667, higher = more signal.
Test [7] can be described thus: JC-1 mitochondrial potential readout, lung cancer cells – cell-based, A549, JC-1 fluorescence, basal, 24 h, 100 nL, profiling panel (AID 1138).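 Further: A549 lung adenocarcinoma cells under basal conditions with no added stimulus; test concentration not given here.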 The note with it: higher = more signal.
The test system of test [8] is Lefty1. Kind of test: Lefty1 protein binding to printed compounds – biochemical, small-molecule microarray, 635/667 nm fluorescence, primary screen (AID 1139). The note with it: fluorescence 635/667, higher = more signal.
For test [9], the system named is wheat germ agglutinin (Triticum aestivum), Alexa647-labelled. Kind of test: Alexa647-WGA lectin binding to printed small molecules – biochemical, small-molecule microarray, 635/667 nm fluorescence, artefact control for SMM control-protein annotation, profiling panel (AID 1140).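 Further: score merges 667 nm feature emission with signal to noise over triplicate slides.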 The note with it: WGA-A647 binding, 635 nm fluorescence, higher = more signal.
The target in test [10] is Luciferin 4-monooxygenase (Photinus pyralis) (UniProt P08659). The experiment in a line: inhibition of purified Photinus pyralis luciferase – biochemical, luminescence, purified enzyme, 2006 set, primary screen (AID 1141).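 Further: cell-free assay with purified firefly luciferase at 100 ng per well in PBS; test concentration not given here.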 The note with it: purified firefly luciferase, SteadyGlo luminescence, 30 min; higher = more signal, called active from +8 up or from −8 down.
Sequence of Luciferin 4-monooxygenase (Photinus pyralis) (P08659 whole entry, looked up): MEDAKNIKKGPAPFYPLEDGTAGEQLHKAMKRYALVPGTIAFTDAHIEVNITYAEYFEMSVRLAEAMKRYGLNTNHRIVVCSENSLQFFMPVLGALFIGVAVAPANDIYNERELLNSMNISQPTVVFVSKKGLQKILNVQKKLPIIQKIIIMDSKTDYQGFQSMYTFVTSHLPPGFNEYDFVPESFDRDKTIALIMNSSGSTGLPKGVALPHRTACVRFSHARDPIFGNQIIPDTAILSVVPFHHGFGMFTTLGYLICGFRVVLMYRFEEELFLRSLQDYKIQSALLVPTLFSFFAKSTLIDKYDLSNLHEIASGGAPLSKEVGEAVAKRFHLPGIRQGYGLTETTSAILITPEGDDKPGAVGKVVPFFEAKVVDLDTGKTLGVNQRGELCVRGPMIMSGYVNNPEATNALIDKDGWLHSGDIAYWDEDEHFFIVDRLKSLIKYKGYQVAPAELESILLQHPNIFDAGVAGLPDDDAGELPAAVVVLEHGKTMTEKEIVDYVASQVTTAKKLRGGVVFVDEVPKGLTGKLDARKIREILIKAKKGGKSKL

Sequence of Follistatin (Homo sapiens) (P19883 whole entry, looked up): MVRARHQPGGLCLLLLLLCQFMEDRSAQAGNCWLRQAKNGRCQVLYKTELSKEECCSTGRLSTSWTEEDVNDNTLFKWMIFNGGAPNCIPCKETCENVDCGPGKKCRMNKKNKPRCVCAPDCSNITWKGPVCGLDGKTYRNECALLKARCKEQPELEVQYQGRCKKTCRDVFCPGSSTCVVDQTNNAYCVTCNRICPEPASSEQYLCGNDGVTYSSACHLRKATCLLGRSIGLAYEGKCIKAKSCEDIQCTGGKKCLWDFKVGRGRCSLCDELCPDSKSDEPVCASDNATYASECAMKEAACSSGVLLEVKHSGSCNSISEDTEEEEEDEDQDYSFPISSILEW
Sequence of Fibroblast growth factor 2 (Homo sapiens) (P09038 whole entry, looked up): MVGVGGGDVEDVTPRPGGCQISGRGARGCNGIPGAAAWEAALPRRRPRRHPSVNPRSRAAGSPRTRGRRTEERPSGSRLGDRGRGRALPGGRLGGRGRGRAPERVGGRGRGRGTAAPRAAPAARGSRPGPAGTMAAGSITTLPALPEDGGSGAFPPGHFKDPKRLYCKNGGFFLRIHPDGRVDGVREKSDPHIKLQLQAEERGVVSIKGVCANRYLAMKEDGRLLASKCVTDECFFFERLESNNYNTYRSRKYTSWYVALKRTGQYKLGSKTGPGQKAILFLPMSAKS
Sequence of Focal adhesion kinase 1 (Homo sapiens) (Q05397 whole entry, looked up): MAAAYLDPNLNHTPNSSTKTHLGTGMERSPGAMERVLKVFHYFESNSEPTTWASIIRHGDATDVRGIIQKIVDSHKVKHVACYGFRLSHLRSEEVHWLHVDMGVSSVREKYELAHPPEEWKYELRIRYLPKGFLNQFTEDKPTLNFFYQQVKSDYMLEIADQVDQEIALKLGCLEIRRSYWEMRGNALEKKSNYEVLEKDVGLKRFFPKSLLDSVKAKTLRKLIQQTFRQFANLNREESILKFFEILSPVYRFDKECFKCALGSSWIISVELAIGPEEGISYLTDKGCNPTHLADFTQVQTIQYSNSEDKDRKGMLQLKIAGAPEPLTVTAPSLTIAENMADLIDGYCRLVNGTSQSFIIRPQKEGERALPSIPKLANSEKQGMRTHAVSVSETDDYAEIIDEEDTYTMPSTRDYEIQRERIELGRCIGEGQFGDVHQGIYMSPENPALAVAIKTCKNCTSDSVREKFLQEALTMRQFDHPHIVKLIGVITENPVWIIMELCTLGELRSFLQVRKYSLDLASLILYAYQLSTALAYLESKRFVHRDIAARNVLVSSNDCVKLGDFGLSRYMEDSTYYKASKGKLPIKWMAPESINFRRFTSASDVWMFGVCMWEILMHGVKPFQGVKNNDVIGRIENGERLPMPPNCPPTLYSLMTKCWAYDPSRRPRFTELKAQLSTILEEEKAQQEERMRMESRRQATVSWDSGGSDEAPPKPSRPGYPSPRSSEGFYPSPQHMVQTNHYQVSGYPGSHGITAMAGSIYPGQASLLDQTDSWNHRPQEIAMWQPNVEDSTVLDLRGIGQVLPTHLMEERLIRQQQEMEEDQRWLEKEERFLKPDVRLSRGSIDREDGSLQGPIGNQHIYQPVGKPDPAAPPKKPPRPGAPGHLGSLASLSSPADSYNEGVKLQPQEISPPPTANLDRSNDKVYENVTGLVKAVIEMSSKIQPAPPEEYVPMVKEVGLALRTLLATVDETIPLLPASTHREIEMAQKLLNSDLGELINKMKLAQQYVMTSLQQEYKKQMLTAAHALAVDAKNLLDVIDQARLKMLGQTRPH

Consider `COc1ccccc1CN1C(=O)c2ccccc2[C@@H](C(=O)NCCN2CCOCC2)[C@@H]1c1ccc(CO)cc1`, for which the composite z-score is -0.355 in test [1]; 0.789 in [2]; -0.444 in [3]; 0.234 in [4]; 0.912 in [5]; 1.26 in test [6]. For the same compound, the composite z-score in test [8] is -0.0327; in test [9], 0.285. In addition, the z-score in [7] was 0.708; in [10], 0.706 (inactive).

Consider `O=C1O[C@@H](c2ccccc2)[C@@H](c2ccccc2)N2[C@@H](c3ccc(O)cc3)[C@]3(C(=O)Nc4ccc(C#CC5=CCCCC5)cc43)[C@@H](C(=O)O)[C@H]12`, for which the composite z-score in [1] was determined as 3.13; in test [2], 1.11; in test [3], 0.676; in test [4], 0.734; in test [5], 0.473; in [6] it was 0.146. Moreover, the composite z-score in test [8] worked out at 0.195; in test [9], 1.35. Besides, the z-score in [7] is -0.29; in [10], -3.5 (inactive).

As to `COC(=O)[C@@]1(Cc2ccccc2)[C@H]2c3cc(C(=O)N(C)C)n(Cc4c(-c5ccccc5)noc4C)c3C[C@H]2CN1C(=O)c1ccccc1`, the composite z-score in test [1] is 2.29; in [2], 1.22; in test [3], 1.21; in test [4], 0.968; in [5], 0.212; in [6], -0.533. For the same compound, the figures for the composite z-score in test [8] and in test [9] were -0.579 and 1.17, respectively. The figures for the z-score in [7] and in [10] were 0.582 and 1.49 (inactive), respectively.

Turning to `C=CCC(OC(C)=O)[C@@H]1[C@@H](N(Cc2cc3ccccc3o2)C(=O)c2ccc(C)cc2)c2cc(OCCCO)ccc2N1C(=O)c1ccc2ccccc2c1` (stereo not given in full), the composite z-score was 0.192 in test [1]; -0.409 in test [2]; 0.281 in [3]; 0.257 in [4]; 0.503 in test [5]; 0.286 in test [6]. Further, the composite z-score in test [8] is 0.217; in test [9], 0.32. Also, the z-score was 1.24 in test [7] and -1.76 (inactive) in test [10].

On to `COCCOC(=O)N1C(=O)[C@@]2(c3ccccc31)[C@H](c1ccc(O)cc1)N1[C@H](c3ccccc3)[C@H](c3ccccc3)OC(=O)[C@H]1[C@@H]2C(=O)N1CCc2cc(OC)c(OC)cc2C1`, for which the composite z-score was found to be 1.7 in test [1]; 0.848 in [2]; 0.341 in [3]; 0.107 in [4]; 1.35 in test [5]; 1.85 in [6]. Further, the composite z-score was found to be 1.14 in [8] and 0.216 in test [9]. Further, the z-score in [7] was 0.355; in [10] it was -0.704 (inactive).

For the compound `Cc1cc(C)c(C(O)C2C=CC3C(=O)N(C)C(=O)C3N2Nc2ccccc2)c(C)c1` (stereo not given), the composite z-score in test [1] was 1.83; in test [2] it was 0.496; in test [3] it was 0.471; in [4], 0.992; in test [5], 0.72; in test [6] it was -0.0568. Further, the composite z-score in [8] is -0.765; in test [9] it was 0.847. The results for the z-score in test [7] and in test [10] were 0.362 and 0.568 (inactive), respectively.

`O=C1O[C@@H](c2ccccc2)[C@@H](c2ccccc2)N2[C@@H](c3ccccc3OCCO)[C@]3(C(=O)Nc4ccc(C#CC5(O)CCCCCC5)cc43)[C@@H](C(=O)Nc3nc4ccccc4s3)[C@H]12`: the composite z-score in [1] was 1.22; in test [2], 1.21; in test [3], 0.237; in test [4], 0.991; in test [5] it was 1.25; in [6] it was 1.02. In addition, the composite z-score stood at 0.744 in test [8] and 0.847 in [9]. Further, the z-score in test [7] is -1.98; in [10] it was -0.84 (inactive).

With `C=CCN1C(=O)[C@]2(O[C@H](CCO)[C@@H]([Si](C)(C)c3ccc(OC)cc3)[C@@H]2C)c2cc(NC(=O)[C@H](C)O)ccc21`, the composite z-score was 1.58 in test [1]; 1.22 in test [2]; 0.937 in test [3]; 0.762 in [4]; 0.222 in test [5]; 0.313 in test [6]. Also, the composite z-score in test [8] turned out to be 0.673; in test [9] it was 0.394. In addition, the z-score in test [7] is 0.388; in [10], -0.181 (inactive).

Regarding `O=C(CS)NCCCCCCNC(=O)[C@H]1C[C@H]2C(=O)NCC(=O)N2[C@H]1c1ccc(O)cc1`, the composite z-score in [1] is 0.0346; in test [2], -0.591; in test [3] it was 0.147; in [4] it was -0.634; in test [5] it was 1.11; in test [6], 0.697. Also, the values for the composite z-score in test [8] and in test [9] were -0.0467 and -0.223, respectively. Further, the z-score in [7] was 0.139; in [10], -0.199 (inactive).

Turning to `O=C1O[C@@H](c2ccccc2)[C@@H](c2ccccc2)N2[C@@H](c3ccc(OCCO)cc3)[C@]3(C(=O)Nc4ccc(C#CC5=CCCCC5)cc43)[C@@H](C(=O)O)[C@H]12`, the composite z-score in test [1] was 1.42; in [2], 1.01; in test [3] it was 1.31; in [4], 0.865; in test [5], 0.878; in [6], 0.34. Besides, the composite z-score in test [8] came to 0.46; in [9], 0.997. Moreover, the z-score in test [7] is -2.48; in test [10], -6.59 (inactive).

In the case of `C=CCNC(=O)[C@@H]1[C@H]2C(=O)O[C@H](c3ccccc3)[C@H](c3ccccc3)N2[C@H](c2ccc(OCCO)cc2)[C@@]12C(=O)Nc1ccccc12`, the composite z-score came to 0.797 in test [1]; 1.22 in test [2]; 0.102 in test [3]; 0.934 in test [4]; 1.1 in [5]; 0.516 in [6]. The composite z-score is 1.03 in [8] and 0.496 in [9]. Further, the results for the z-score in test [7] and in [10] were 0.253 and -8.15 (active), respectively.

With `O=C1C[C@]2(c3ccc([N+](=O)[O-])cc3)C(=O)N(CC(F)(F)F)c3cc(CO)ccc3[C@H]2N1CC12CC3CC(CC(C3)C1)C2`, the composite z-score in test [1] is -0.239; in test [2], -0.369; in test [3], 0.0419; in test [4], -1.16; in [5], 0.77; in [6] it was 0.0808. Further, the composite z-score in test [8] came to 0.551; in test [9], 0.122. The z-score is 0.297 in test [7] and 1.09 (inactive) in test [10].

On to `CCOC(=O)C1=CC[C@@H](c2ccccc2Cl)N(S(=O)(=O)c2ccc(C)cc2)C1`, for which the composite z-score in test [1] turned out to be 1.15; in [2], 1.18; in test [3] it was 1.29; in test [4], 0.838; in [5] it was 0.37; in test [6] it was 0.163. Also, the composite z-score is -0.612 in [8] and 0.91 in test [9]. For the same compound, the z-score in test [7] was 2.73; in test [10] it was 0.614 (inactive).

For the compound `CCN(CC)c1ccc(N2CC=CC34O[C@@H]5C=CCCOC(=O)C5[C@H]3C(=O)N(CCCCCO)[C@@H]4C2=O)cc1` (stereo not given in full), the composite z-score in test [1] was 0.0436; in [2], -0.513; in test [3], -0.172; in test [4] it was -0.471; in test [5] it was -0.0495; in test [6], -0.304. Besides, the composite z-score in [8] was -0.0412; in test [9], 0.169. In addition, the z-score in test [7] was 2.56; in test [10], -1.29 (inactive).

As for `C[C@H]1NC(=O)[C@H](Cc2ccccc2)NC(=O)[C@@]23C(=O)N[C@@H](Cc4ccccc4)C2[C@H](C)[C@@]2(C)O[C@H]2C3/C=C/C/C=C\CNC1=O` (stereo not given in full), the composite z-score was -0.708 in [1]; -1.27 in [2]; -0.261 in test [3]; -1.75 in test [4]; 0.275 in test [5]; 0.0643 in test [6]. Also, the composite z-score in test [8] was -0.94; in test [9], -0.585. In addition, the z-score in [7] was 0.593; in [10], -0.923 (inactive).

As to `COc1cc(CO)ccc1OC(C)=O`, the composite z-score in [1] came to 0.529; in test [2], 0.741; in test [3], 0.315; in test [4], 0.555; in test [5], 1.07; in test [6], 0.502. Besides, the composite z-score came to 0.636 in [8] and 0.243 in [9]. Also, the figures for the z-score in [7] and in test [10] were 1.54 and -0.743 (inactive), respectively.

For `COCCOC(=O)N1C(=O)[C@@]2(c3cc(C#CC4(O)CCCCCC4)ccc31)[C@H](C(=O)N1CCCCCCC1)[C@H]1C(=O)O[C@H](c3ccccc3)[C@H](c3ccccc3)N1[C@@H]2c1ccccc1OCCO`, the composite z-score in test [1] came to 1.24; in [2], 1.22; in test [3] it was 0.808; in test [4] it was 0.832; in test [5] it was 1.42; in test [6], 1.11. The composite z-score in [8] is 0.955; in [9], 1.39. Besides, the z-score in test [7] was -1.04; in [10], -0.969 (inactive).
